Experimental data published in PubChem BioAssay AID720519 (National Center for Advancing Translational Sciences (NCATS), 2013).
Inconclusive results are not listed. Calls follow the shape of the dose curve; as a rule, active = well fitted activation curve with a large enough effect; inconclusive = small, poorly fitted or top-dose-only effect; inactive = flat fitted curve, though single readings scatter.

Assay: qHTS for Inhibitors of Cell Surface uPA Generation: Confirmatory Assay for Cherry-picked Compounds; also: 0% is about no effect
Conditions: cell surface uPA activity generation, qHTS confirmation; series mostly up to 115 µM; inhibition: at the top concentration
Procedure, shortened: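 RAW 264.7 cells at 4000/well, incubated overnight, then treated with compounds. After 24 h at 37 C, viability was read by ATPlite luminescence. An increase in signal indicates blocked uPA-dependent LF entry.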

inhibition, inactive:
CCCCN(CC(=O)Nc1cccc(S(=O)(=O)N2CCCC2)c1)Cc1nc2ccccc2c(=O)[nH]1 -3.5%, Cc1cccc(CCNC(=O)Cc2ccc(NC3=NC4CS(=O)(=O)CC4S3)cc2)c1 (centres undefined) 5.41%, Cc1oc(-c2ccccc2F)nc1CS(=O)CC(=O)NCc1ccc(F)cc1 (centres undefined) -1.82%, O=C(Nc1c(C(=O)O)oc2ccc(Br)cc12)c1ccccc1 -3.83%, O=C(CCS(=O)(=O)c1ccc2c(c1)NC(=O)CS2)NCc1cccs1 0.665%, CC(Sc1nnc2ccccn12)C(=O)NCc1ccc2c(c1)OCO2 (centres undefined) 0.214%, O=C(Cc1n[nH]c(=O)c2ccccc12)Nc1cccc(S(=O)(=O)N2CCCCCC2)c1 -3.3%, CC1CC(C)CN(CCCNC(=O)CN2C(=O)CSc3ccc(S(=O)(=O)N4CCOCC4)cc32)C1 (centres undefined) 0.198%, CCCOC(=O)CSC1=C(C#N)C(c2ccccc2Cl)CC(=O)N1 (centres undefined) -3.31%, O=C(CNS(=O)(=O)c1ccc(F)cc1)Nc1ccccc1 -1.01%, O=C(O)c1ccc(-c2ccc(/C=C3\NC(=O)N(Cc4ccc(Cl)cc4)C3=O)o2)cc1 -0.247%, O=C(NNC(=O)c1cccnc1)c1ccncc1 -1.17%, CCCCCOC(=O)Nc1nnc(CCCCC)s1 2.17%, Cc1cccc(CNc2ccc(C(CC(N)=O)NC(=O)c3cccc(Br)c3)cc2[N+](=O)[O-])c1 (centres undefined) -0.0467%, CCNc1nc(Nc2ccc(C)c(Cl)c2)c2cnn(C)c2n1 -1.27%, COCCOC(=O)C1=C(C)NC(=O)NC1c1cccc2ccccc12 (centres undefined) 1.45%, O=S(=O)(NCCc1ccccc1F)c1cccc(S(=O)(=O)N2CCOCC2)c1 -3.02%, Cc1ccnc(NC(=O)CCNS(=O)(=O)c2ccc(C)c(C)c2)c1 -1.55%, O=C(Nc1ccc(NC(=O)c2ccco2)c(Cl)c1)c1ccccc1 -0.468%, COc1ccc(CN2CCN(Cc3ccc(C(F)(F)F)cc3)CC2)cc1 -2.64%, O=C(CN1CCN(Cc2ccc(Cl)cc2)C1=O)NCc1cccs1 -1.61%, CC(C)N1CCc2c(sc(NC(=O)CCc3ccccc3)c2C(N)=O)C1 6.59%, Cc1ccccc1OCCC(=O)NNC(=O)c1ccccc1F -0.751%, CC(/C=C/C1(O)C(C)CC(O)CC1(C)C)OC1OC(CO)C(O)C(O)C1O (centres undefined) 1.24%, COC(=O)C1C(=O)c2c([nH]c(C(=O)OC3CCCCC3)c2C)CC1C (centres undefined) -0.386%, COC(=O)C(CCSC)NC(=O)Cn1ncc2c(=O)oc3ccccc3c21 (centres undefined) 0.519%, COc1cc(CCC(=O)OCC(=O)NCc2ccccc2)cc(OC)c1OC 0.19%, CC(C)OC(=O)c1ccc(N2CCN(c3ccccc3F)CC2)nc1 -2.84%, COc1ccccc1C(=O)Nc1cccc(C(=O)c2ccccc2)c1 -2.99%, COc1ccccc1NC(=O)COc1ccc(C(=O)NCc2ccccc2)cc1OC -0.346%, CCOC(=O)C1=CC[C@@H](c2cc3ccc(OC)cc3n2C)N(S(=O)(=O)c2ccc(C)cc2)[C@H]1C(=O)OCC -1.93%, O=c1[nH]c2ccccc2cc1CN(CC1CCCO1)S(=O)(=O)c1ccccc1 (centres undefined) -0.407%, O=C(COc1ncnc2sccc12)Nc1cccc(S(=O)(=O)N2CCCC2)c1 -1.13%, C=CCN1C=C2C(=O)C(C)(OC(=O)c3cnc4ccccc4n3)C(=O)C=C2C=C1/C=C/COC (centres undefined) -0.841%, CC(=O)c1cnc2nc(SCc3cccc(C)c3)nn2c1C -2.2%, C[C@H](CO)N1C[C@H](C)[C@H](CN(C)S(=O)(=O)c2cn(C)cn2)Oc2ccc(NC(=O)Nc3ccc(C(F)(F)F)cc3)cc2CC1=O 0.623%, CCOc1ccccc1N(CC(=O)Nc1ccc(OC)cc1)S(=O)(=O)c1ccccc1 0.111%, Cn1nc(N2CCN(S(=O)(=O)c3ccccc3)CC2)c(=O)n(C)c1=O -0.274%, Cc1ccc(C)c(-c2ccc(=O)n(Cc3c(F)cccc3Cl)n2)c1 -3.64%
